An excerpt weighted towards active compounds, which were near 11% of everything screened.
ALDH1A1 block = qHTS Assay for Inhibitors of Aldehyde Dehydrogenase 1 (ALDH1A1); Aldehyde dehydrogenase 1A1 (Homo sapiens), P00352; Purified ALDH1A1, NADH fluorescence, propionaldehyde substrate; Potency, µM (titrated, usually from 75.3 µM), without a hit: at the top dose activity, negative = inhibition, usual class: inhibitors; hit rate 7.3% among 220,000; AID 1030, 2008;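 further: potency means the concentration at half of the fitted maximal effect; plate controls were no enzyme wells and a reference inhibitor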
PNC assembly inh = High Content Assay for Compounds that inhibit the Assembly of the Perinucleolar Compartment; PC3M PTB-GFP, PNC prevalence imaging, 16 h; stronger effect = lower value; activity change (PNC), negative = inhibition, % at 10 µM; hit rate 3.1% among 140,000; AID 2417, 2010;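 active means readout at or below -70, meaning at least 70% loss of cells showing the perinucleolar compartment, a nuclear body marking cancer cells; inconclusive means readout between -30 and a set limit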;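 further: plate controls were DMSO wells for no effect and camptothecin positive control wells for full effect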
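Read-out is percentage of cells bearing a perinucleolar compartment, from automated 20x imaging of fixed, Hoechst-stained PC3M PTB-GFP cells. Cells were seeded 4 h, then exposed 16 h to compound (23 nl of library stock) in duplicate plates.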
HPGD inh = qHTS Assay for Inhibitors of HPGD (15-Hydroxyprostaglandin Dehydrogenase); 15-hydroxyprostaglandin dehydrogenase [NAD(+)] (Homo sapiens), P15428; hit rate 4.3% among 150,000; Potency, µM, for the others: at the highest dose activity change, negative = inhibition, usual class: inhibitors; purified HPGD, NADH fluorescence kinetic, PGE2 substrate; AID 894, 2007; further: potency means the concentration at half of the fitted maximal effect
Target sequence (P15428 whole entry, looked up): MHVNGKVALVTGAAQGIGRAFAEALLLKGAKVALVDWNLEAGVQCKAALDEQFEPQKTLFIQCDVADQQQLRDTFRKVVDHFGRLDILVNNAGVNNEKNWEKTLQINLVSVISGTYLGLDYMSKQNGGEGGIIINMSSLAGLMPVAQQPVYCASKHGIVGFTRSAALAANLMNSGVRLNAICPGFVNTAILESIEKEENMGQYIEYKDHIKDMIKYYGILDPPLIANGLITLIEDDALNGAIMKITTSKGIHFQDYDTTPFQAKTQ
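20 nM HPGD preincubated 15 min at room temperature with compound in 50 mM Tris-HCl pH 8, 0.01% Tween 20. Started with 1 mM NAD+ and 30 uM prostaglandin E2; NADH fluorescence (360/450 nm) read 5 times over 30-s intervals, last minus first.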
Numbers without * were called inactive; ? = inconclusive; nt = no result given; [ ] = another dose, or the depositor's remark. Unless noted, the call rests on the fitted dose curve; in most records, active means well fitted inhibition curve with a large enough effect (not every such curve was filed as active); inconclusive means small, poorly fitted or top-dose-only effect, or another doubt; inactive means no such curve, though single readings can be large or run the other way. Unless noted, on the % scale 0 is the no-effect control and ±100 the full control effect.

SMILES	ALDH1A1 block	PNC assembly inh	HPGD inh
N#C/C(=N\Nc1cccc(C(F)(F)F)c1)C(=O)c1ccsc1	-7%	nt	nt
NNc1nnc(-c2ccccc2)c(-c2ccccc2)n1	13µM*	?	-7%
COc1ccccc1N1CCN(C(c2ccccc2)c2nnnn2CCc2ccccc2)CC1 (stereo unspecified)	-3%	353	-17%
CCOC(=O)C(=O)Nc1ccccc1C(=O)NCc1ccccc1	-7%	nt	nt
CCOc1ccc(NS(=O)(=O)c2cc(NC(=O)c3cccc(C)c3)ccc2Cl)cc1	-1%	?	nt
CCN1CCN(c2ccc(NC(=O)c3ccc(F)cc3)cc2Cl)CC1	4%	nt	nt
O=C(Nc1ccc(S(=O)(=O)N2CCc3ccccc3C2)cc1)C1CCCO1 (stereo unspecified)	-4%	-18	-21%
Cc1cccc(C(=O)Nc2ccccc2SCC2CSc3nc4ccccc4c(=O)n32)c1 (stereo unspecified)	-4%	?	-17%
O=C(CCCCCn1c(SCc2ccncc2)nc2ccccc2c1=O)NCc1ccco1	25µM*	-100*	18µM*
CCOC(=O)c1sc(N)c(C(=O)Nc2ccc(C)cc2C)c1C	10µM*	nt	4µM*
O=c1c2ccccc2nc(SCc2cc([N+](=O)[O-])cc3c2OCOC3)n1-c1ccccc1	7%	-92*	-2%
O=C(COC(=O)c1ccc(S(=O)(=O)N2CCCCC2)cc1)NCc1ccco1	-6%	nt	nt
O=C(c1ccc(CNS(=O)(=O)c2ccccc2)cc1)N1CCN(Cc2ccccc2)CC1	-5%	-8	?
COc1cc(Cl)c(C)cc1NC(=O)CNC(=O)Cn1cnc2ccccc2c1=O	-4%	64	?
O=C(NC1CCCc2ccccc21)C1CCN(S(=O)(=O)N2CCCCCC2)CC1 (stereo unspecified)	4.5µM*	-21	-6%
COC(=O)c1ccccc1NC(=O)CN1C(=O)c2ccccc2S1(=O)=O	25µM*	?	-5%
Cc1ccccc1OCCNC(=S)Nc1ccccc1	8%	51	-22%
COC(=O)c1c(C)oc(C)c1S(=O)(=O)NC(C)(C)C	10%	nt	nt
CC1CCCN(C(=O)C(C)Sc2nc(-c3ccccc3)cc(C(F)(F)F)n2)C1 (stereo unspecified)	-12%	?	16µM*
CN(C)c1cc[n+](CC(=O)N2CCCc3ccccc32)cc1	-4%	nt	nt
Cc1c(OC(=O)CNC(=O)OC(C)(C)C)ccc2c3c(c(=O)oc12)CCC3	-2%	-2	?
O=C(NCCCO)C(=O)c1c(-c2ccccc2)cc2ccccn12	-15%	nt	nt
COc1ccc(NC(=S)N/N=C/c2cccn2Cc2ccc(F)cc2)cc1	40µM*	nt	nt
NC(=O)C1=CN(C2OC(COP(=O)(O)OP(=O)(O)OC[C@H]3O[C@@H](n4cnc5c(N)ncnc54)[C@H](OP(=O)(O)O)[C@H]3O)C(O)C2O)C=CC1 (stereo partly specified)	14%	nt	-18%
O=C(Nc1ccc2c(c1)OCO2)C(c1ccccc1)N1CCN(C(=O)c2ccco2)CC1 (stereo unspecified)	3µM*	14	-19%
SMILES	ALDH1A1 block	PNC assembly inh	HPGD inh
CC(C)NC(=O)N1CCCC2(CCN(C(=O)c3ccco3)CC2)C1	-3%	nt	-5%
c1ccc(Cc2nnc(N3CCOCC3)c3ccccc23)cc1	-4%	?	25µM*
N/C(=N\OC(=O)CC1CCCCC1)c1cccc([N+](=O)[O-])c1	13µM*	16	-10%
O=C(NCc1ccco1)C(c1ccccc1)N(Cc1ccccc1)C(=O)Cn1nnc2ccccc21 (stereo unspecified)	-1%	62	-2%
O=C(CN1C(=O)C2CC=CCC2C1=O)Nc1ccc(S(=O)(=O)NC2=NCCCCC2)cc1 (stereo unspecified)	-9%	?	-10%
O=c1[nH]c(/C(=N\O)c2ccccc2)no1	24µM*	?	?
CC1(C)CC(C(CCN(Cc2ccccc2)C(=O)c2ccco2)c2ccc(F)cc2)CCO1 (stereo unspecified)	?	2	-7%
CCOc1ccc(NC(=NCc2ccc3c(c2)OCO3)SC2CC(=O)N(c3ccc(C(=O)O)cc3)C2=O)cc1 (stereo unspecified)	4%	-1	-1%
CCC(C)c1ccc(NC(=O)COc2c(F)c(F)c(C(F)(F)F)c(F)c2F)cc1 (stereo unspecified)	?	?	1%
CC(=O)N1CCc2c(sc(NC(=O)c3ccc([N+](=O)[O-])o3)c2C#N)C1	3.2µM*	nt	nt
CC1CCCCN1C(=O)Cn1cc(/C=C2/C(=O)Nc3ccccc32)c2ccccc21 (stereo unspecified)	-5%	41	-12%
CC1(C)CC(=O)C(C(N)=NC(=O)c2ccccc2)=C(O)C1	10µM*	nt	nt
COCC1CCN(Cc2nc(-c3ccc(OC)cc3)no2)CC1	-13%	nt	nt
O=C(NC(=S)Nc1cccc(Cl)c1N1CCCCC1)c1cccs1	-3%	-108*	-4%
O=C(CCC(=O)NNC(=S)Nc1ccccc1)NCc1ccccc1	?	-12	-11%
O=C(CNCCO)Nc1ccc(F)c(Cl)c1	2%	nt	nt
Cc1ccc(C(C(=O)NCc2ccco2)N(C(=O)CNC(=O)c2cccs2)c2c(C)cc(C)cc2C)cc1 (stereo unspecified)	-7%	?	-19%
Cc1ccc(-n2c(-c3ccccc3)c[nH]c2=S)cc1	2%	nt	nt
Fc1ccc(COc2ccccc2CNCc2ccncc2)cc1	?	?	-3%
Cc1ccc(S(=O)(=O)N2CCOCC2)cc1NC(=O)CSc1cccc[n+]1[O-]	-6%	41	nt
COc1ccccc1C(=O)N(Cc1nc(-c2ccc(Cl)cc2)no1)C(C)C	0%	41	-10%
CC1(C)CCC[C@@](C)([C@H]2CC[C@]3(C)[C@@H]2[C@H](O)C[C@@H]2[C@@]4(C)CC[C@H](O)C(C)(C)[C@@H]4[C@@H](O)C[C@]23C)O1	2%	nt	-5%
CN1CCN(CN2C(=O)C3C4C=CC(C3C2=O)C2C3C(=O)N(CN5CCN(C)CC5)C(=O)C3C42)CC1 (stereo unspecified)	-12%[13.5 µM]	nt	-3%
Cc1c(-c2ncn[nH]2)sc(C#N)c1-c1ccccc1	25µM*	nt	nt
O=C(Oc1ccccc1)c1cccnc1Oc1ccccc1	-8%	nt	nt
SMILES	ALDH1A1 block	PNC assembly inh	HPGD inh
CC(NC(=O)/C(C#N)=C/c1cn[nH]c1-c1ccccc1)c1ccccc1 (stereo unspecified)	7.9µM*	25	14µM*
COc1ccc(OC)c(S(=O)(=O)NCc2cn3c(C)csc3n2)c1	-1%	-12	-9%
COc1cc(/C=C2\SC(c3ccccc3)=NC2=O)cc(Cl)c1O	5µM*	nt	nt
O=C(COc1ccc(Cl)cc1Cl)Nc1c(-c2cccs2)nc2ccccn12	?	-4	?
CC(C)C(=O)Nc1nnc(SCC(=O)NCc2ccco2)s1	6%	12	-10%
Cc1ccc(/C=N/NC(=O)CC(=O)NCc2cccnc2)cc1	-3%	1	-1%
CCC(CC)C(=O)Nc1cc([N+](=O)[O-])ccc1F	18%	10	-11%
CC(C)n1c(=NC(=O)c2ccco2)c(C#N)cc2c(=O)n3ccccc3cc21	?	-82*	?
C=CCn1nnnc1-c1cc(Cl)cc(Cl)c1	-8%	nt	nt
C=CCn1c(=NC(=O)c2ccc(S(=O)(=O)N3CCc4ccccc4C3)cc2)sc2cc(S(N)(=O)=O)ccc21	?	-17	?
CCOC(=O)C1CCN(C(=O)c2sc3nc(-c4ccccc4)cn3c2C)CC1	-8%	-9	-11%
Cc1cc2c(C)nc(Cc3ccccc3)nc2o1	8.9µM*	11	-30%
CCOc1ccc(NC(=O)c2cccc3c2C(=O)N(Cc2cccnc2)C3)cc1	-10%	9	-5%

Source: PubChem
